Compound activity: PubChem, Johns Hopkins Ion Channel Center
Compounds with a hit are over-represented: about 1.6% of the library has one in this group of screens.
KCNQ2 inh: inhibitors of rat KCNQ2 potassium channel; AID 2156; actives 1.1% (n = 310,000); O88943; B-score at 10 µM; CHO-K1 KCNQ2, FluxOR thallium flux, 20 min; active compounds read low;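 active means fluorescence ratio B-score at most minus 3 library SDs, with starting brightness B-score within 2 library SDs, cut at about -5.5 in these data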
KCNQ2 pot: potentiators of rat KCNQ2 potassium channel | O88943 | CHO-K1 KCNQ2, FluxOR thallium flux fluorescence; active compounds read high | B-score at 10 µM | actives 0.54% (n = 310,000) | AID 2239;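 active means fluorescence ratio B-score at least 3 SD of library B-scores, with initial fluorescence B-score within 3 of them, cut at about 5.3 in these data; same plate scores as AID 2156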;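 further: B-score of peak minus minimum over baseline fluorescence ratio after K+ and Tl+ stimulus; positive B-score means potentiation of KCNQ2 with more thallium influx and brighter signal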
Kir21 conf inh: confirmation of mouse Kir2.1 potassium channel inhibitors; Kir2.1-expressing cells, FluxOR thallium flux fluorescence; active compounds read low; actives 41% (n = 2,300); shares compounds with KCNQ2 pot; AID 2032; Tl flux remaining, % of negative control (active compounds read low), % at 10 µM;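 active means Primary-screen hit whose thallium flux fell at least 3 control SD below untreated wells in both duplicates, with normal baseline fluorescence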
Target sequence (P35561 whole entry, looked up): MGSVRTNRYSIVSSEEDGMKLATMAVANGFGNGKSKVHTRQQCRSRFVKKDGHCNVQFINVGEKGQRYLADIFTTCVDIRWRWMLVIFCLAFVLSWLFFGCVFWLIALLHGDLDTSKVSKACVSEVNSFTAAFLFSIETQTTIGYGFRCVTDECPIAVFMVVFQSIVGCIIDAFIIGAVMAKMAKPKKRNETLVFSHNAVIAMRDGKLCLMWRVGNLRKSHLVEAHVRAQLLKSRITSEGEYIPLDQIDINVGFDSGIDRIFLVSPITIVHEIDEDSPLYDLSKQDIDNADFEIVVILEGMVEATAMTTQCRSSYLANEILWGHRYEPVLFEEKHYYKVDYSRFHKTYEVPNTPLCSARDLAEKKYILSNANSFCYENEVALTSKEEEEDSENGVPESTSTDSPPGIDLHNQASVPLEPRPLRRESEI
HEK293 ctr: counter-screen for Kir2.1 inhibitors: effect in parental HEK293 cells. shares compounds with KCNQ2 pot. FluxOR thallium flux fluorescence; 0% = unstimulated blank wells. FluxOR signal as % of negative control (100 = no effect), % at 10 µM. actives 19% (n = 2,300). AID 2105;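 active means dye signal at least 3 control SD above or below untreated wells in both duplicates, raw fluorescence within 3, either direction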;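 further: percent is based on the flux ratio of peak minus minimum fluorescence over baseline F0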
CHO-K1 Tl ctr: counter-screen for KCNQ2 potentiators: effect in parental CHO-K1 cells; actives 43% (n = 1,200); shares compounds with KCNQ2 pot; activity increase over 3SD of controls, % at 10 µM; FluxOR thallium flux fluorescence; zero = vehicle mean+3SD, 100% = vehicle-minus-blank window; AID 2282;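 active means signal rise of at least 3 SD above the untreated control mean, in both duplicate wells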;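 further: counter screen of KCNQ2 potentiator hits so any rise reflects channel-independent effects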
KCNQ1 pot spec: human KCNQ1 counter-target activity of KCNQ2 potentiators; actives 28% (n = 1,200); shares compounds with KCNQ2 pot; activation over 3SD threshold, % at 10 µM; CHO KCNQ1 stable, FluxOR thallium flux fluorescence; beyond 3SD, as % of vehicle-control signal;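 active means fluorescence ratio rise of at least 3 SD of vehicle wells above their mean, in both replicate wells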
KCNQ2 pot confirm: confirmation of rat KCNQ2 potassium channel potentiators; shares compounds with KCNQ2 pot; potentiation, less the hit threshold, % at 10 µM; actives 68% (n = 1,200); AID 2287; CHO-KCNQ2 cells, FluxOR thallium flux fluorescence;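 active means fluorescence ratio rising 3 SD or more over the vehicle control mean in both replicates, plus primary screen hit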;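 further: peak minus minimum thallium fluorescence divided by baseline after K/Tl stimulus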
Kir21 spec: selectivity of KCNQ2 potentiators: effect on mouse Kir2.1; shares compounds with KCNQ2 pot; actives 2% (n = 1,200); activity over 3SD threshold, % at 10 µM; AID 2345; HEK293 Kir2.1, FluxOR thallium flux fluorescence;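 active means fluorescence ratio rise of at least 3 SD above the vehicle-control mean, seen in both replicates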
KCNQ2 W236L pot: KCNQ2 potentiators acting on retigabine-insensitive rat KCNQ2 W236L mutant. current increase over 3SD of negative controls (%), active compounds read high, % at 25 µM. CHO KCNQ2-W236L, automated patch clamp current. shares compounds with KCNQ2 pot. actives 10% (n = 940);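 active means current increase at least 3 SD of the untreated controls above them in both duplicate recordings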
Each line names hits and unclear results; the compound was inactive in the other large screens (follow-up assays come after a bar, where shown).

CC(=O)C1=C(C)NC(SCC(N)=O)=C(C#N)C1CC(C)C (stereo not given)	none (no result: KCNQ2 pot)
Nc1nc(C(F)(F)F)cc(=O)n1N	none
Cc1cc(Cl)ccc1NC(=O)CSc1nnc(-c2ccncc2)n1Cc1ccco1	none
CC[C@H](C)[C@@H](CNC)NC[C@@H](Cc1ccc(O)cc1)NCC(C)(C)C	none
CC(=O)c1cccc(NC(=O)c2ccoc2C)c1	none
CCCCn1c(N)c(N(CCOC)C(=O)C2CC(=O)N(c3cccc(SC)c3)C2)c(=O)[nH]c1=O (stereo not given)	none
COc1ccc(C(=O)Nc2cc(OC)cc(OC)c2)cc1	none
COc1cc(/C=C/c2ccc3cccc(O)c3n2)c(Br)cc1O	KCNQ2 pot 6.4 | Kir21 conf inh inactive | HEK293 ctr 71% | CHO-K1 Tl ctr 5.7 | KCNQ1 pot spec inactive | KCNQ2 pot confirm inactive | Kir21 spec inactive
COCCN(C(=S)Nc1cc(C)cc(C)c1)C(C)c1ccco1 (stereo not given)	none (no result: KCNQ2 pot)
CC(C)NCC(O)Cn1c2c(c3ccccc31)CCc1c-2cnn1-c1ccccc1 (stereo not given)	none (no result: KCNQ2 pot) | Kir21 conf inh 54% | HEK293 ctr inactive
COC(=O)c1cc(NC(=O)c2cccc(C(F)(F)F)c2)c(=O)oc1C	none (no result: KCNQ2 pot)
Fc1ccc(NC(=S)Nc2ccccc2N2CCOCC2)cc1Cl	none (no result: KCNQ2 pot) | Kir21 conf inh 63% | HEK293 ctr 134%
O=C(N/C(=C/c1ccc(Cl)cc1)C(=O)N1CCCC1)c1ccccc1	none (no result: KCNQ2 pot)
C=CCNC(=O)COC(=O)c1cc(S(=O)(=O)N2CCCCC2)ccc1Cl	none (no result: KCNQ2 pot)
O=c1nc(SCc2ccccc2Cl)nc(-c2ccc(Cl)cc2)[nH]1	KCNQ2 pot 11 | Kir21 conf inh inactive | HEK293 ctr 148% | CHO-K1 Tl ctr 13 | KCNQ1 pot spec inactive | KCNQ2 pot confirm 6.1 | Kir21 spec inactive | KCNQ2 W236L pot inactive
CCN(CCCNC(=O)CN(C)S(=O)(=O)c1ccc2c(c1)CCC(=O)N2)c1cccc(C)c1	none (no result: KCNQ2 pot)
CSc1cccc(NC(=O)Cn2cnc(S(=O)(=O)N3CCCC3)c2)c1	none
CC1CN(c2nc3ccccc3nc2SCC(=O)Nc2cccc(C(F)(F)F)c2)CC(C)O1 (stereo not given)	none (no result: KCNQ2 pot)
O=C(CN1CCOCC1)Nc1nc2ccc(F)cc2s1	none (no result: KCNQ2 pot)
COc1ccc(OCC(O)Cn2c(=N)n(Cc3ccccc3)c3ccccc32)cc1 (stereo not given)	none (no result: KCNQ2 pot) | Kir21 conf inh 46% | HEK293 ctr inactive
COc1cccc(NC(=O)c2nc(S(C)(=O)=O)ncc2Cl)c1	none (no result: KCNQ2 pot) | Kir21 conf inh 63% | HEK293 ctr 64%
CCc1nnc(NC(=O)CSc2nnc(C(C)NC(=O)c3ccccc3F)n2C)s1 (stereo not given)	none (no result: KCNQ2 pot)
COc1ccccc1OCCNC(=O)c1ccc(C)c(S(=O)(=O)N2CCOCC2)c1	none
Cc1cccc(C(=O)NNC2=C(C(=O)C(F)(F)F)CCC2)c1O	KCNQ2 pot 6.6 | Kir21 conf inh inactive | HEK293 ctr inactive | CHO-K1 Tl ctr inactive | KCNQ1 pot spec inactive | KCNQ2 pot confirm 33 | Kir21 spec inactive | KCNQ2 W236L pot inactive
Cc1ccc(NC(=O)C(C)OC(=O)/C=C/c2ccccc2)cc1S(=O)(=O)N1CCOCC1 (stereo not given)	none (no result: KCNQ2 pot)
COc1ccc2nc(NC(=O)C3CCN(C(=O)c4ccco4)CC3)sc2c1	none (no result: KCNQ2 pot)
COc1ccccc1N1CCN(C(=O)C(C)CS(=O)(=O)c2ccc3c(c2)NC(=O)CS3)CC1 (stereo not given)	none (no result: KCNQ2 pot)
COc1cccc(NC(=O)NCCCSC2CCCCC2)c1	KCNQ2 pot 6.5 | Kir21 conf inh inactive | HEK293 ctr inactive | CHO-K1 Tl ctr inactive | KCNQ1 pot spec inactive | KCNQ2 pot confirm 13 | Kir21 spec inactive | KCNQ2 W236L pot inactive
Cc1ccc(C(C)C)c(OCC(=O)Nc2ccccc2N2CCN(C)CC2)c1	none (no result: KCNQ2 pot)
CC(=O)c1ccc(NC(=O)COC(=O)c2ccccc2Sc2ccccc2C#N)cc1	none
CN1C(=O)/C(=N\OC(=O)c2cccc3ccccc23)c2ccccc21	KCNQ2 pot 5.4 | Kir21 conf inh inactive | HEK293 ctr inactive | CHO-K1 Tl ctr inactive | KCNQ1 pot spec inactive | KCNQ2 pot confirm inactive | Kir21 spec inactive
CN(C)S(=O)(=O)c1cc(NC(=O)CN2CCN(c3ccccc3O)CC2)ccc1Cl	none
CC(C)n1c(O)c(N=Nc2ccc(Cl)c(C(=O)O)c2)c2ccccc21	KCNQ2 pot 7.5 | Kir21 conf inh inactive | HEK293 ctr inactive | CHO-K1 Tl ctr 78 | KCNQ1 pot spec 29 | KCNQ2 pot confirm 23 | Kir21 spec inactive | KCNQ2 W236L pot 50%
CC(C)c1nc(SCC(=O)N2CCCC2)c2c(=O)n(C)c(=O)n(C)c2n1	none
CC(=O)/C(C#N)=C1\NC(=O)C(Cc2ccc(C)c(C)c2)S1 (stereo not given)	KCNQ2 pot 7.2 | Kir21 conf inh inactive | HEK293 ctr inactive | CHO-K1 Tl ctr 3.5 | KCNQ1 pot spec inactive | KCNQ2 pot confirm inactive | Kir21 spec inactive
CSc1ncccc1C(=O)Nc1nc2ccc(Oc3ccccc3)cc2s1	none (no result: KCNQ2 pot)
Cc1cccc(OCC(O)Cn2c(=N)n(CCN3CCCCC3)c3ccccc32)c1 (stereo not given)	none (no result: KCNQ2 pot)
CCOC(=O)C1=C(N)Oc2ccc3ccccc3c2C1c1ccc(O)c(OC)c1 (stereo not given)	none (no result: KCNQ2 pot)
CCc1nc2ccccc2c(C(=O)Nc2cccc(C)c2)c1C	none (no result: KCNQ2 pot)
COc1cccc(NC(=O)NCCCCc2ccccc2)c1	none
CCOC(=O)/C(=C\c1cccnc1)C(=O)c1cc(C(C)=O)c(Nc2ccccc2)s1	none (no result: KCNQ2 pot)
CCN(CC)C(=S)SCC(=O)Nc1ccc(F)cc1	KCNQ2 pot 6.4 | Kir21 conf inh inactive | HEK293 ctr inactive | CHO-K1 Tl ctr inactive | KCNQ1 pot spec inactive | KCNQ2 pot confirm 3.2 | Kir21 spec inactive | KCNQ2 W236L pot inactive
O=C(COC(=O)C1=NNC(=O)CC1)NCCc1ccccc1	none
COCCNC(=O)Cn1cnc2sc(C)c(S(=O)(=O)N3CCC(C)CC3)c2c1=O	none (no result: KCNQ2 pot)
CCn1c(SCC(=O)Nc2ccc(N3CCOCC3)cc2)nnc1-c1ccco1	none (no result: KCNQ2 pot)
Cc1cc(O)c(C(C)C)cc1NS(=O)(=O)c1ccccc1	none (no result: KCNQ2 pot) | Kir21 conf inh 45% | HEK293 ctr inactive
Cc1ccc(C(=O)NCCCNC(=O)c2ccco2)cc1C	none
O=C(Nc1ccc(N2CCOCC2)cc1)c1cc(-c2ccncc2)nc2ccccc12	none (no result: KCNQ2 pot)
CCOC(=S)SCc1cn2cccc(C)c2n1	none
O=C(c1ccc(NC2=NC3CS(=O)(=O)CC3S2)cc1)N1CCN(c2ccc([N+](=O)[O-])cc2)CC1 (stereo not given)	none (no result: KCNQ2 pot)
COC(=O)c1ccc(C(=O)NC(=S)Nc2nc3c(s2)CCCC3)cc1	KCNQ2 pot 7.3 | Kir21 conf inh inactive | HEK293 ctr inactive | CHO-K1 Tl ctr 83 | KCNQ1 pot spec inactive | KCNQ2 pot confirm inactive | Kir21 spec inactive | KCNQ2 W236L pot inactive
CC(=O)c1c(N2CCN(Cc3ccccc3)CC2)[nH]c(-c2ccccc2)nc1=S	KCNQ2 pot 6.2 | Kir21 conf inh inactive | HEK293 ctr 208% | CHO-K1 Tl ctr inactive | KCNQ1 pot spec 54 | KCNQ2 pot confirm 2.3 | Kir21 spec inactive | KCNQ2 W236L pot inactive
c1ccc(COc2ccccc2CNC23CC4CC(CC(C4)C2)C3)cc1	none (no result: KCNQ2 pot) | Kir21 conf inh 42.0% | HEK293 ctr inactive
